SIAE inh – blocks human sialic acid acetylesterase; Q9HAT2; SIAE FP-Rh probe binding, fluorescence polarization; inhibition, % at 9.66 µM; 370,000 tested, 0.69% active; AID 1053197;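 active = inhibition above a cutoff: mean of compounds within the control limits plus 3 SD of those, cut at about 17% in these data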;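 note: 0% = plate median of compound wells and 100% = probe without SIAE protein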
PAD4 FP inh – PAD4 (human) enzyme inhibition | Q9UM07 | recombinant PAD4, RCA probe fluorescence polarization | inhibition, % at 6.36 µM | 330,000 tested, 0.41% active | AID 485272;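 active = percent inhibition above a cutoff equal to the mean of all tested compounds plus 3 SD, cut at about 15% in these data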;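 note: 0% = PAD4 with RCA probe and DMSO and 100% = probe without PAD4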
TCR CD3 inh – blocks the human TCR-CD3 interaction; TAMRA-labeled TCR probe fluorescence, biochemical; inhibition, % at 9.4 µM; 360,000 tested, 0.37% active; AID 651800;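 note: recombinant mutant TCR 2C K166C tagged with TAMRA read by polarization; 0% = receptor in buffer alone and 100% = receptor with positive control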
PRMT1 FP inh – blocks human protein arginine methyltransferase 1 | inhibition, % at 2.79 µM | recombinant PRMT1, activity-based probe fluorescence polarization | 370,000 tested, 1.3% active | Q99873;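 active = inhibition above about 21% made by adding two undisclosed values, limit read from the data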
PME-1 primary – blocks human protein phosphatase methylesterase 1; inhibition, % at 5.9 µM; recombinant PME-1, FP-Rh probe fluorescence polarization; Q9Y570; AID 2130; 320,000 tested, 0.53% active;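 active = inhibition above the campaign mean of all compounds plus 3 SD, cut at about 26% in these data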;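 note: competitive labeling of PME-1 active site by serine hydrolase directed probe; 0% = PME-1 with DMSO and 100% = wells lacking PME-1 enzyme; inhibitors block probe labeling so polarization falls and inhibition rises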
Target sequence (Q9Y570 whole entry, looked up): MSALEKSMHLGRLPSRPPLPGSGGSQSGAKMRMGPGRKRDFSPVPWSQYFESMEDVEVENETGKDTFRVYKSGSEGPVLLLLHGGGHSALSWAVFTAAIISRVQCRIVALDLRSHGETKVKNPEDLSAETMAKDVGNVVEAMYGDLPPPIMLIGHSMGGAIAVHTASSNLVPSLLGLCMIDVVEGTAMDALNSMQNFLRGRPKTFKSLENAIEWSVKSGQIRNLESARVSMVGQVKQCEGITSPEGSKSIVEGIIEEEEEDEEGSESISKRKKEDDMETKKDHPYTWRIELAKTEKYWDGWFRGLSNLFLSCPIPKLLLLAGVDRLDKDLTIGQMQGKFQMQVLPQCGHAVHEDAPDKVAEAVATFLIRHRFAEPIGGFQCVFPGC
Fam108B counter – counter-screen for RBBP9 inhibitors: inhibitors of mouse Fam108B; recombinant Fam108B, FP-Rh probe fluorescence polarization; inhibition, % at 9.51 µM; 300,000 tested, 0.33% active; AID 1947;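 active = inhibition above the screen mean inhibition plus 3 SD, computed separately per campaign, cut at about 18% in these data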;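 note: inhibitors lower polarization as less probe binds the enzyme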
Fam108b confirm – confirmation of mouse Fam108b serine hydrolase inhibitors. 930 tested, 44% active. AID 1978. recombinant Fam108b, FP-Rh probe fluorescence polarization. shares compounds with Fam108B counter. inhibition, % at 9.51 µM;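 active = inhibition above a limit from the primary screen, the mean over all compounds plus 3 SD, cut at about 19% in these data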;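 note: 0% = median of active Fam108b wells and 100% = catalytically dead S170A mutant; inhibitors free the probe so polarization falls as inhibition rises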
Fam108b ABPP HTS – mouse ABHD17B inhibition. shares compounds with Fam108B counter. recombinant Fam108b, gel-based ABPP, fluorophosphonate probe. inhibition, % at 20 µM. 260 tested, 44% active. AID 588649; in the data active = inhibition above about 40%
PAD4 FP conf – confirmation of human PAD4 inhibitors. shares compounds with PAD4 FP inh. recombinant PAD4, RCA probe fluorescence polarization. inhibition, % at 6.36 µM. 1,200 tested, 28% active. AID 488796;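 active = mean inhibition across replicates above the hit cutoff set by the earlier primary screen, cut at about 15% in these data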;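 note: inhibitors block active-site labeling by the probe so polarization falls; 0% = PAD4 with probe and DMSO and 100% = probe without PAD4 enzyme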
BSA TAMRA ctr – BSA probe counter-screen for TCR-CD3 inhibitors; shares compounds with TCR CD3 inh; TAMRA-labeled BSA probe fluorescence counterscreen; inhibition, % at 9.4 µM; 1,200 tested, 10% active; in the data active = inhibition above about 23%;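 note: 0% = buffer low control and 100% = reference high control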
TCR-CD3 conf – confirmation of human TCR-CD3 interaction inhibitors; shares compounds with TCR CD3 inh; TAMRA-labeled TCR probe fluorescence binding assay; inhibition, % at 9.4 µM; 1,200 tested, 48% active
PRMT1 confirm – confirmation of human PRMT1 inhibitors | AID 687036 | shares compounds with PRMT1 FP inh | inhibition, % at 2.79 µM | 3,300 tested, 42% active | recombinant His-PRMT1, activity-based probe fluorescence polarization;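 active = mean inhibition across replicates above the hit cutoff derived for the earlier primary screen, cut at about 22% in these data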
The depositor's hits bear a star. Most compounds without a hit are left out; they make up all but 2.6% or so of the library. Cut-off read from the data, not from the text of the source, unless noted: active = inhibition above about 19%; inactive = the rest.

Results for CCCCOc1[nH]c2nc(-c3ccco3)n(Cc3ccco3)c(=N)c2c1C#N ?
SIAE inh: 16; PAD4 FP inh: 9; TCR CD3 inh: 8; PRMT1 FP inh: 35*; PME-1 primary: 14; Fam108B counter: 20*; Fam108b confirm: 13; PRMT1 confirm: 32*

How did COc1ccc(NC(=S)Nc2ccc3nsnc3c2)cc1 do in these assays?
SIAE inh: 9; PAD4 FP inh: 68*; TCR CD3 inh: 4; PRMT1 FP inh: 5; PME-1 primary: 36*; Fam108B counter: 29*; Fam108b confirm: 40*; Fam108b ABPP HTS: 55*; PAD4 FP conf: -4

Results for O=c1[nH]c(-[n+]2ccc3ccccc3c2)c(/C=N/N=C(\[O-])c2ccccc2)s1 ?
SIAE inh: 6; PAD4 FP inh: 0; TCR CD3 inh: 18; PRMT1 FP inh: 54*; PME-1 primary: 14; Fam108B counter: 18*; Fam108b confirm: 17; PRMT1 confirm: 1

What do the screens show for `COc1cccc2c1C(=O)c1c(O)c3c(c(O)c1C2=O)C[C@](O)(C(C)=O)C[C@H]3O[C@@H]1C[C@@H](N)[C@@H](O)[C@@H](C)O1`?
SIAE inh: 57*; PAD4 FP inh: 73*; TCR CD3 inh: 163*; PRMT1 FP inh: active; PME-1 primary: 51*; Fam108B counter: 43*; Fam108b confirm: 42*; BSA TAMRA ctr: 179*; TCR-CD3 conf: 148*; PRMT1 confirm: 149*

Results for O=C(CCCN1C(=O)/C(=C\c2ccco2)SC1=S)Nc1ccc(O)cc1C(=O)O ?
SIAE inh: 6; PAD4 FP inh: -20; TCR CD3 inh: 8; PRMT1 FP inh: 62*; PME-1 primary: -43; Fam108B counter: 20*; Fam108b confirm: 12; PRMT1 confirm: 37*

What do the screens show for `COc1cc(OC)c2c(O)c3c(=O)cc(C)oc3c(-c3c(OC)cc4cc5c(c(O)c4c3O)C(=O)CC(C)(O)O5)c2c1` (stereo not given)?
SIAE inh: -7; PRMT1 FP inh: -4

Results for CCc1ccc(S(=O)(=O)/N=C2\C=C(Nc3cccc(C(=O)O)c3)C(=O)c3ccccc32)cc1 ?
SIAE inh: 11; PAD4 FP inh: 71*; TCR CD3 inh: 1; PRMT1 FP inh: 6; PME-1 primary: 29*; Fam108B counter: 57*; Fam108b confirm: 78*; Fam108b ABPP HTS: 40*; PAD4 FP conf: 66*

How did CC(C)N=c1cc2n(-c3ccc(Cl)cc3)c3ccccc3nc-2cc1Nc1ccc(Cl)cc1 do in these assays?
SIAE inh: 17; PAD4 FP inh: 20*; TCR CD3 inh: 12; PRMT1 FP inh: 15; PME-1 primary: 32*; Fam108B counter: 39*; Fam108b confirm: 8; PAD4 FP conf: 28*

How did CCN1CCc2c(sc(NC(=O)Nc3ccc(Cl)c(Cl)c3)c2C(N)=O)C1 do in these assays?
SIAE inh: 31*; PAD4 FP inh: -6; TCR CD3 inh: 6; PRMT1 FP inh: 45*; PME-1 primary: 57*; Fam108B counter: 32*; Fam108b confirm: 4; PRMT1 confirm: 5

What do the screens show for `O=C(COC(=O)CSc1ccc([N+](=O)[O-])cc1)NCCc1ccccc1`?
SIAE inh: -3; PAD4 FP inh: 3; TCR CD3 inh: -4; PRMT1 FP inh: 3; PME-1 primary: -1; Fam108B counter: 3

How did O=C(O)CCc1ccc(-c2ccc(Br)cc2)n1CC(=O)O do in these assays?
SIAE inh: 1; PAD4 FP inh: -8; TCR CD3 inh: 0; PRMT1 FP inh: 8; PME-1 primary: -2; Fam108B counter: -3

Results for COc1ccc(-c2cc3nc(-c4ccccc4)cc(N4CCN(C(C)=O)CC4)n3n2)cc1 ?
SIAE inh: -23; TCR CD3 inh: -6; PRMT1 FP inh: -3

Results for C=CCn1c(NC(=O)c2ccccc2Cl)c(C#N)c2nc3ccccc3nc21 ?
SIAE inh: -1; PAD4 FP inh: 59*; TCR CD3 inh: 10; PRMT1 FP inh: 0; PME-1 primary: 21; Fam108B counter: 49*; Fam108b confirm: 2; PAD4 FP conf: -2

What do the screens show for `O=S(=O)(c1ccc2nc(-c3ccco3)c(-c3ccco3)nc2c1)N1CCOCC1`?
SIAE inh: 4; PAD4 FP inh: -5; TCR CD3 inh: 16; PRMT1 FP inh: 52*; PME-1 primary: 12; Fam108B counter: 19*; Fam108b confirm: 12; PRMT1 confirm: 69*

Results for CCc1ccc(S(=O)(=O)/N=C2\C=C(Nc3ccc(O)cc3)C(=O)c3ccccc32)cc1 ?
PAD4 FP inh: 52*; PME-1 primary: 40*; Fam108B counter: 20*; Fam108b confirm: 17; PAD4 FP conf: 50*

How did O=C(NN1C(=O)/C(=C/C=C/c2ccco2)SC1=S)c1ccncc1 do in these assays?
SIAE inh: 15; PAD4 FP inh: 2; TCR CD3 inh: 16; PRMT1 FP inh: 53*; PME-1 primary: -27; Fam108B counter: 41*; Fam108b confirm: 10; PRMT1 confirm: 52*

Results for O=C(CCCN1C(=O)/C(=C\c2cccs2)SC1=S)Nc1ccc(O)cc1C(=O)O ?
SIAE inh: -3; PAD4 FP inh: -1; TCR CD3 inh: 13; PRMT1 FP inh: 2; PME-1 primary: 3; Fam108B counter: 4

How did O=C(O)c1ccccc1C(=O)c1ccc(-c2ccccc2)cc1 do in these assays?
SIAE inh: -3; PAD4 FP inh: -1; TCR CD3 inh: -3; PRMT1 FP inh: 3; PME-1 primary: 2; Fam108B counter: -6

What do the screens show for `CCOC(OCC)P(=O)(CNC(c1ccccc1)(c1ccccc1)c1ccccc1)OCC` (stereo not given)?
SIAE inh: -1; PRMT1 FP inh: 0

Results for CCn1c2ccccc2c2cc(NC(=O)CSc3nnc(C4CC4)n3Cc3ccco3)ccc21 ?
SIAE inh: 3; PAD4 FP inh: -3; TCR CD3 inh: 3; PRMT1 FP inh: 6; PME-1 primary: 13; Fam108B counter: 4

High-throughput results as filed in PubChem.
